CYP2C9 activ = activators of human CYP2C9; recombinant CYP2C9, luciferin-H conversion, luminescence; active compounds read high; factor 1 = untreated enzyme, 0 = blocked; activation factor at 5 µM; 96,000 tested, 1.4% active; AID 1024;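 active means activation factor of 2 or more for CYP2C9 at a 5 µM dose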;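 further: 0 = sulfaphenazole-blocked wells and 1 = vehicle-only wells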
Mac1 fbg enh = enhancers of human CD11b/CD18 binding to fibrinogen. K562 CD11b/CD18 adhesion to fibrinogen, ATPlite luminescence. activation, % at 10 µM. 93,000 tested, 0.07% active. AID 1499;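 active means 10 µM primary screen giving 50% or more activity, confirmed by 40% or more on retest at that dose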
CYP2C19 inhib = inhibitors of human CYP2C19; inhibition, % at 5 µM; 96,000 tested, 21% active; P33261; CYP2C19 Supersomes, luciferin-H EGE luminescence, 30 min;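 active means CYP2C19 inhibition above a set limit at 5 µM in the primary screen, cut at about 50% in these data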;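 further: plate controls were negative control wells for no effect and 2.5 mM tranylcypromine positive control for full effect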
CYP2C19 act = activators of human cytochrome P450 2C19 | P33261 | recombinant CYP2C19, luciferin-H EGE luminescence; active compounds read high; 0 = fully inhibited enzyme, 1 = untreated enzyme | activation factor at 5 µM | 96,000 tested, under 10 active;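 active means activation factor of at least 2 at 5 µM in the primary screen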;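 further: 0 = wells with 2.5 mM tranylcypromine and 1 = vehicle-only wells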
CYP2C9 inh = human CYP2C9 inhibition. P11712. CYP2C9 Supersomes, luciferin-H conversion, luminescence. inhibition, % at 5 µM. 96,000 tested, 20% active;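 active means blocking of liver enzyme CYP2C9 beyond about 50% at 5 µM, limit read from the data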
CD11b adhes inh = blocks human CD11b/CD18 adhesion to fibrinogen | AID 1497 | inhibition, % at 10 µM | 93,000 tested, 0.54% active | P05107+P11215 | K562 CD11b/CD18 adhesion to fibrinogen, ATPlite luminescence; Mn2+ added to activate the integrin;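 active means primary inhibition of 50% or more at 10 µM, then 40% or more on retest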
Starred values were filed as active, the others as inactive; · = no result given. Hits are enriched below; roughly 28% of the tested compounds scored in any of these assays.

SMILES	CYP2C9 activ	Mac1 fbg enh	CYP2C19 inhib	CYP2C19 act	CYP2C9 inh	CD11b adhes inh
CN(C)C(=O)c1ccc2c(c1[N+](=O)[O-])C(=O)c1ccccc1C2=O	·	-4	·	·	·	-11
CC(C)(C)c1[nH]nc2c1C(Cc1ccccc1)C(C#N)=C(N)O2 (stereo not drawn)	0.4	·	73*	0.3	59*	·
COCCOC(=O)C1=C(N)OC2=C(C(=O)CCC2)C1c1cccnc1 (stereo not drawn)	1	-1	61*	0.4	-2	2
CC(=O)N(Cc1ccc(F)cc1)C1=C(NCc2ccccc2)C(=O)c2ccccc2C1=O	0.2	-1	73*	0.3	76*	16
O/N=C/c1cc(Cl)ccc1OCc1cccc2ccccc12	0.2	·	53*	0.5	76*	·
Cc1ccc(C(=O)c2c[nH]c(C(=O)NCc3cccnc3)c2)cc1	0.8	-6	24	0.8	24	-1
CCC(C)[C@@H](C(=O)Nc1ccc2c(c1)OCO2)N1Cc2ccccc2C1=O (stereo partly drawn)	0.5	-1	69*	0.3	51*	6
CN1CCN(C(=O)c2ccc3c(=O)n4c(nc3c2)CCCCC4)CC1	1	·	-4	1	-4	·
CCCCNC(=O)CS(=O)Cc1nc(-c2ccc(C)cc2)oc1C (stereo not drawn)	0.8	-2	-7	1.1	15	-11
COc1ccc(C(=O)NC2CCCCCC2)cc1S(=O)(=O)Nc1ccc(Br)cc1	0.9	-2	-13	1.1	13	0
O=C(COc1ccc(Cl)cc1)NCc1nnc(SCC(=O)NCCc2ccccc2)o1	0.5	-1	0	1	46	-19
O=C1CC(c2ccccc2)CC(O)=C1C=NC1CCCCC1 (stereo not drawn)	1.1	-5	-2	1	-7	6
COC(=O)c1cccc(NC(=O)c2cccs2)c1C	0.9	-2	52*	0.5	8	3
CC(C)(C)C1CCc2onc(C(=O)Nc3ccc(F)cc3F)c2C1 (stereo not drawn)	0.8	4	63*	0.4	24	6
O=C(Nc1ccncc1)Nc1ccccn1	0.3	-5	91*	0.1	68*	-30
CC(C)C(=O)Nc1ccccc1C(=O)N/N=C/c1ccc([N+](=O)[O-])cc1	0.8	4	24	0.8	25	-32
CCOC(=O)C1CCCN(CCC(C)c2ccccc2)C1 (stereo not drawn)	0.9	2	58*	0.4	10	-3
O=C(NCCCn1ccnc1)c1sc2cccc(F)c2c1Cl	0.1	-2	96*	0	91*	1
Cc1cc(C(C)(C)C)nc2[nH]n(-c3ccccc3)c(=O)c12	0.6	-2	40	0.6	42	-40
Cc1ccccc1COc1ccc(/C(O)=C2/C(=O)C(=O)N(CCCn3ccnc3)C2c2ccco2)cc1 (stereo not drawn)	0	-1	75*	0.2	95*	-6
CN(C(=O)CCN1C(=O)c2ccccc2C1=O)C1CCCCC1	1.4	-1	98*	0	-38	-34
Cc1cccc(CN(CC(=O)N/N=C/c2ccco2)S(=O)(=O)c2ccc(Cl)cc2)c1	0.1	0	100*	0	93*	-9
N#CC1=C(N)n2c(s/c(=C\c3cccs3)c2=O)=C(C#N)C1c1cccs1 (stereo not drawn)	·	44	·	·	·	-7
CCC(C)(C)NC(=O)C(c1ccco1)N(C(=O)c1csnn1)c1cccc(F)c1 (stereo not drawn)	1.1	-4	13	0.9	-10	2
Cn1nnnc1SCC(=O)Nc1ccccc1C(=O)NCc1ccccc1	0.9	·	-17	1.2	7	·
SMILES	CYP2C9 activ	Mac1 fbg enh	CYP2C19 inhib	CYP2C19 act	CYP2C9 inh	CD11b adhes inh
CC(=O)Nc1cccc(C(=O)Nc2ccccc2C(=O)O)c1	0.5	0	-17	1.2	49	20
CCOC(=O)C(CSCC(=O)c1ccc(Br)cc1)NC(=O)OC(C)(C)C (stereo not drawn)	0.2	3	93*	0.1	82*	-26
COc1ccc(OC)c(NC(=O)c2ccccc2NS(=O)(=O)c2cccc3cccnc23)c1	0.1	1	77*	0.2	92*	-43
COc1ccccc1NC(=O)C1C2CCCCC21 (stereo not drawn)	3.6*	-4	43	0.6	-264	-1
Cc1sc2nc3c(C(=O)N4CCN(c5ccccn5)CC4)cccn3c(=O)c2c1C	0.7	1	9	0.9	29	-6
CCc1cccc(CC)c1NC(=O)COn1nnc2ccc(C(F)(F)F)cc21	·	0	·	·	·	0
CC(Sc1cccc(C(F)(F)F)c1)C(=O)NC(N)=O (stereo not drawn)	2.4*	1	-5	1.1	-142	7

Assay outcomes deposited in PubChem BioAssay by Sanford-Burnham Center for Chemical Genomics.
